Experiment [1] is described as follows: NCI Yeast Anticancer Drug Screen. Data for the rad50 strain (AID 155).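 Note: 0% = growth of vehicle-only cultures of the same strain.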 The note with it: S. cerevisiae rad50 strain growth inhibition, stronger effect = higher value. The procedure, abridged:
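Vehicle-treated cultures provide the reference for the growth inhibition reported for compound-exposed, repair-deficient yeast.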

Experiment [2] is described as follows: NCI Yeast Anticancer Drug Screen. Data for the mec2-1 strain (AID 157). The conditions noted are these: S. cerevisiae mec2-1 strain, stronger effect = higher value. The procedure, abridged: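 Compounds were applied to mec2-1 yeast cells. Their growth was then compared with that of vehicle-treated cultures to give growth inhibition.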
Experiment [3] is described as follows: NCI Yeast Anticancer Drug Screen. Data for the sgs1 mgt1 strain (AID 161).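 Note: 0% = growth of cultures given vehicle only.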 The note with it: S. cerevisiae sgs1 mgt1 strain, stronger effect = higher value. Summed up: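 Yeast cells carrying a defined DNA-repair defect were exposed to test compounds. Growth inhibition was measured relative to vehicle-treated controls.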
A short description of experiment [4]: NCI Yeast Anticancer Drug Screen. Data for the cln2 rad14 strain (AID 165).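 Note: 0% = growth equal to vehicle treated cultures.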 The note with it: S. cerevisiae cln2 rad14 strain, stronger effect = higher value. The procedure, abridged:
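Strain: cln2 rad14 yeast, altered in cell cycle control and DNA damage repair. Read-out: growth inhibition vs vehicle.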

A short description of experiment [5]: NCI Yeast Anticancer Drug Screen. Data for the bub3 strain (AID 167). The note with it: S. cerevisiae bub3 mutant strain, stronger effect = higher value. Summed up: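 Mutant yeast screening strain plus compound; vehicle-treated cultures serve as the 0% inhibition reference.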
Experiment [6] is described as follows: NCI Yeast Anticancer Drug Screen. Data for the mlh1 rad18 strain (AID 175). The note with it: S. cerevisiae mlh1 rad18 strain growth inhibition, stronger effect = higher value. The procedure, abridged: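 A repair-deficient yeast strain is exposed to test compound, and growth is scored relative to vehicle-treated controls.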
Setting [7] is: at 5.0 µM (retest, dose inferred, filed as 0.5).
[8] abbreviates: at 50.0 µM (retest, dose inferred, filed as 5.0).

Structures are written as SMILES. This is part of a sample that, as a whole, favours compounds with a hit. Of some 79,000 tested, about 15% had one in any assay. A number with no mark means an inactive call. Activity calls are given as the source filed them. Cut-off read from the data, not from the text of the source: active = growth inhibition above about 70%; inactive = the rest.

Regarding `CCCCCCCCCCCCCCN1CCSCC1`, the growth inhibition is 6% in experiment [1] (setting [7]); 18% in experiment [1] (setting [8]); 98.5% (active) in experiment [1] (at 50.0 µM); 3% in experiment [2] (setting [7]); 14% in experiment [2] (setting [8]); 96% (active) in experiment [2] (at 50.0 µM). Also, the growth inhibition was 4% in experiment [3] (setting [7]); 1% in experiment [3] (setting [8]); 99% (active) in experiment [3] (at 50.0 µM); 5% in experiment [4] (setting [7]); 14% in experiment [4] (setting [8]); 98.6% (active) in experiment [4] (at 50.0 µM). For the same compound, the growth inhibition in experiment [5] (setting [7]) is 9%; in experiment [5] (setting [8]), 21%; in experiment [5] (at 50.0 µM) it was 99% (active); in experiment [6] (setting [7]) it was 5%; in experiment [6] (setting [8]) it was 12%; in experiment [6] (at 50.0 µM), 98.8% (active).
For `O=C(O)CCC(c1ccccc1)(c1ccccc1)c1ccccc1`, the growth inhibition was 66% in experiment [1] (setting [7]); 99% (active) in experiment [1] (setting [8]); 99.5% (active) in experiment [1] (at 50.0 µM); 53% in experiment [2] (setting [7]); 100% (active) in experiment [2] (setting [8]); 99.7% (active) in experiment [2] (at 50.0 µM). For the same compound, the growth inhibition was 54% in experiment [3] (setting [7]); 99% (active) in experiment [3] (setting [8]); 98.9% (active) in experiment [3] (at 50.0 µM); -59% in experiment [4] (setting [7]); 99% (active) in experiment [4] (setting [8]); 99% (active) in experiment [4] (at 50.0 µM). Besides, the growth inhibition in experiment [5] (setting [7]) was 80% (active); in experiment [5] (setting [8]) it was -50%; in experiment [5] (at 50.0 µM), 99.5% (active); in experiment [6] (setting [7]), 64%; in experiment [6] (setting [8]), 99% (active); in experiment [6] (at 50.0 µM) it was 99.2% (active).
On to `O=[N+]([O-])c1ccc(C=NC2CCCCC2)c([N+](=O)[O-])c1`, for which the growth inhibition in experiment [1] (setting [7]) is 0%; in experiment [1] (setting [8]), 46%; in experiment [1] (at 50.0 µM) it was 41%; in experiment [2] (setting [7]), -1%; in experiment [2] (setting [8]), 54%; in experiment [2] (at 50.0 µM) it was 46%. Also, the growth inhibition is 2% in experiment [3] (setting [7]); 69% in experiment [3] (setting [8]); 59.5% in experiment [3] (at 50.0 µM); -5% in experiment [4] (setting [7]); 25% in experiment [4] (setting [8]); -0.85% in experiment [4] (at 50.0 µM). Also, the growth inhibition in experiment [5] (setting [7]) is 20%; in experiment [5] (setting [8]) it was 83% (active); in experiment [5] (at 50.0 µM), 55.5%; in experiment [6] (setting [7]) it was -5%; in experiment [6] (setting [8]), 85% (active); in experiment [6] (at 50.0 µM), 73.3% (active).
Take `CC(C=O)Cc1ccccc1` (configuration not stated): the growth inhibition in experiment [1] (setting [7]) was 2%; in experiment [1] (setting [8]), -6%; in experiment [1] (at 50.0 µM), -8.9%; in experiment [2] (setting [7]) it was 5%; in experiment [2] (setting [8]), -1%; in experiment [2] (at 50.0 µM), -8.05%. Moreover, the growth inhibition in experiment [3] (setting [7]) is 3%; in experiment [3] (setting [8]), -4%; in experiment [3] (at 50.0 µM), -3.35%; in experiment [4] (setting [7]) it was -2%; in experiment [4] (setting [8]) it was -8%; in experiment [4] (at 50.0 µM), 37%. Moreover, the growth inhibition in experiment [5] (setting [7]) was -1%; in experiment [5] (setting [8]), -4%; in experiment [5] (at 50.0 µM), 10.3%; in experiment [6] (setting [7]) it was -4%; in experiment [6] (setting [8]), -8%; in experiment [6] (at 50.0 µM) it was -1.45%.
Consider `CSC(=S)N/N=C(C)/C=C/c1ccccc1`, for which the growth inhibition was 9% in experiment [1] (setting [7]); 98% (active) in experiment [1] (setting [8]); 98.2% (active) in experiment [1] (at 50.0 µM); 14% in experiment [2] (setting [7]); 98% (active) in experiment [2] (setting [8]); 98.5% (active) in experiment [2] (at 50.0 µM). Further, the growth inhibition in experiment [3] (setting [7]) was 25%; in experiment [3] (setting [8]) it was 98% (active); in experiment [3] (at 50.0 µM), 97.7% (active); in experiment [4] (setting [7]), -10%; in experiment [4] (setting [8]) it was 94% (active); in experiment [4] (at 50.0 µM), 97.8% (active). Besides, the growth inhibition in experiment [5] (setting [7]) is 13%; in experiment [5] (setting [8]) it was 98% (active); in experiment [5] (at 50.0 µM) it was 97.4% (active); in experiment [6] (setting [7]), 20%; in experiment [6] (setting [8]), 93% (active); in experiment [6] (at 50.0 µM) it was 95.3% (active).
Turning to `CCCCCCCCCCCCCCCCCC(=O)Nc1ccn(C2OC(CO)C(O)C2O)c(=O)n1` (configuration not stated), the growth inhibition in experiment [1] (setting [7]) was 19%; in experiment [1] (setting [8]), 4%; in experiment [1] (at 50.0 µM), 75.2% (active); in experiment [2] (setting [7]), 9%; in experiment [2] (setting [8]), 15%; in experiment [2] (at 50.0 µM) it was 83.6% (active). Further, the growth inhibition in experiment [3] (setting [7]) was 43%; in experiment [3] (setting [8]), 41%; in experiment [3] (at 50.0 µM), 67.8%; in experiment [4] (setting [7]) it was 40%; in experiment [4] (setting [8]), 45%; in experiment [4] (at 50.0 µM), 80.2% (active). The growth inhibition was 48% in experiment [5] (setting [7]); 43% in experiment [5] (setting [8]); 82.3% (active) in experiment [5] (at 50.0 µM); 15% in experiment [6] (setting [7]); 4% in experiment [6] (setting [8]); 82.8% (active) in experiment [6] (at 50.0 µM).
For `Clc1ccc2ccc3cccnc3c2n1`, the growth inhibition in experiment [1] (setting [7]) is 9%; in experiment [1] (setting [8]) it was 95% (active); in experiment [1] (at 50.0 µM) it was -38.5%; in experiment [2] (setting [7]), 7%; in experiment [2] (setting [8]), 97% (active); in experiment [2] (at 50.0 µM), -9.5%. In addition, the growth inhibition in experiment [3] (setting [7]) is 0%; in experiment [3] (setting [8]), 86% (active); in experiment [3] (at 50.0 µM) it was -13.2%; in experiment [4] (setting [7]) it was -4%; in experiment [4] (setting [8]), 92% (active); in experiment [4] (at 50.0 µM), 7.9%. For the same compound, the growth inhibition in experiment [5] (setting [7]) was -7%; in experiment [5] (setting [8]), 98% (active); in experiment [5] (at 50.0 µM), 20.4%; in experiment [6] (setting [7]), 3%; in experiment [6] (setting [8]) it was 94% (active); in experiment [6] (at 50.0 µM), -25.1%.
Consider `O=C1/C(=C/c2cccc(O)c2)SC(=S)N1/C=C\c1nc2ccccc2[nH]c1=O`, for which the growth inhibition was 8% in experiment [1] (setting [7]); 2% in experiment [1] (setting [8]); 9.55% in experiment [1] (at 50.0 µM); -8% in experiment [2] (setting [7]); -13% in experiment [2] (setting [8]); 5.1% in experiment [2] (at 50.0 µM). The growth inhibition was -4% in experiment [3] (setting [7]); 1% in experiment [3] (setting [8]); 3.6% in experiment [3] (at 50.0 µM); 17% in experiment [4] (setting [7]); -32% in experiment [4] (setting [8]); 33.2% in experiment [4] (at 50.0 µM). In addition, the growth inhibition in experiment [5] (setting [7]) is 11%; in experiment [5] (setting [8]), -5%; in experiment [5] (at 50.0 µM), -3.85%; in experiment [6] (setting [7]), -2%; in experiment [6] (setting [8]), -7%; in experiment [6] (at 50.0 µM) it was -0.25%.
Regarding `COC(=O)n1c(C[P+](c2ccccc2)(c2ccccc2)c2ccccc2)cc2ccccc21`, the growth inhibition is 89% (active) in experiment [1] (setting [7]); 100% (active) in experiment [1] (setting [8]); 99.2% (active) in experiment [1] (at 50.0 µM); 90% (active) in experiment [2] (setting [7]); 100% (active) in experiment [2] (setting [8]); 99.6% (active) in experiment [2] (at 50.0 µM). For the same compound, the growth inhibition in experiment [3] (setting [7]) was 79% (active); in experiment [3] (setting [8]) it was 99% (active); in experiment [3] (at 50.0 µM) it was 99.5% (active); in experiment [4] (setting [7]), 91% (active); in experiment [4] (setting [8]) it was 99% (active); in experiment [4] (at 50.0 µM), 98.1% (active). Further, the growth inhibition is 95% (active) in experiment [5] (setting [7]); 100% (active) in experiment [5] (setting [8]); 99.4% (active) in experiment [5] (at 50.0 µM); 90% (active) in experiment [6] (setting [7]); 99% (active) in experiment [6] (setting [8]); 99% (active) in experiment [6] (at 50.0 µM).

Source of the values: PubChem BioAssay (NCI).
